TEAD-YAP inh = TEAD-YAP interaction inhibition; HEK-TIYL cells, TEAD-Gal4/YAP UAS-luciferase luminescence; inhibition, % at 9.12 µM; 640,000 tested, 1.4% active; AID 1259422; in the data active = inhibition above about 32%
GPR151 ag = activators of human GPR151; Q8TDV0; PathHunter beta-arrestin GPR151 cells, luminescence; activation, % at 11.2 µM; 650,000 tested, 1% active; AID 1508602; in the data active = activation above about 4.9%
Target sequence (Q8TDV0 whole entry, looked up): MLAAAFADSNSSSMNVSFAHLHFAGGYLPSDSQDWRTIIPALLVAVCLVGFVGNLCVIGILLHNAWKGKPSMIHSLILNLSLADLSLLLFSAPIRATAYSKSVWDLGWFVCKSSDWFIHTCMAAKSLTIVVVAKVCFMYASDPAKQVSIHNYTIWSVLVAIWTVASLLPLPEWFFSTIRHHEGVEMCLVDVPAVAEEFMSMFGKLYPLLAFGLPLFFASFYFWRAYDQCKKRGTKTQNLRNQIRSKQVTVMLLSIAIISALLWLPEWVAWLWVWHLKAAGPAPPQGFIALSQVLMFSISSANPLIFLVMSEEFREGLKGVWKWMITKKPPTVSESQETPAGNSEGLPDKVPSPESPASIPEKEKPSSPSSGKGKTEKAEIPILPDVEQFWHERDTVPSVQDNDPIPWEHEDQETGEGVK
FBW7 activator = activators of human E3 ligase FBW7; Q969H0; AlphaScreen FBW7–phospho-cyclin E peptide binding, activator screen; normalized activity (activation), % at 26.1 µM; 650,000 tested, 0.13% active; AID 1259310; in the data active = normalized activity above about 1.9%;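 also: purified mutant Fbw7 with reduced substrate affinity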
MITF inh = inhibitors of human MITF | O75030 | AlphaScreen MITF homodimerization, bead proximity signal | inhibition, % at 2.6 µM | 650,000 tested, 0.91% active; in the data active = inhibition above about 50%
MITF inh conf = human MITF inhibition, confirmation | shares compounds with MITF inh | AlphaScreen MITF homodimerization, biotin/His-MITF beads | inhibition, % at 2.6 µM | 4,700 tested, 16% active;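 active = inhibition above a cutoff derived from the DMSO control wells, cut at about 28% in these data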;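 also: inhibitors lower the bead chemiluminescence by keeping MITF from dimerizing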
AlphaScreen DR = counter-screen: compounds optically interfering with AlphaScreen; IC50, µM; shares compounds with MITF inh; AID 1259373; 480 tested, 6% active; AlphaScreen optical interference counterscreen, cell-free; call rule not given here
AlphaScreen intf2 = AlphaScreen optical interference, counter-screen. shares compounds with MITF inh. LysRS AlphaScreen counterscreen, signal interference, triplicate. inhibition, % at 2.6 µM. 4,700 tested, 7.6% active;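 active = inhibition above a cutoff derived from the DMSO control wells, cut at about 30% in these data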
Hits are given with their value; n = inactive; x = no result shown; ! = not active in a repeat. Compounds with a hit are over-represented: about 3.5% of the library has one in this group of screens.

SMILES	TEAD-YAP inh	GPR151 ag	FBW7 activator	MITF inh	MITF inh conf	AlphaScreen intf2	others
O=S(=O)(c1ccc(C(F)(F)F)cc1)N1CCC(c2nc3ccccc3[nH]2)CC1	n	n	n	n	x	x
COc1ccc2c(c1)CC(C(=O)Nc1ccc(-c3cn[nH]c3)cc1OCC#N)CO2 (stereo not given)	n	n	n	52.1	42.8	n	AlphaScreen DR=n
CCN(CC)Cc1ccc(O)c2ncccc12	51	n	n	93	102	100
CCCNC(=O)c1cnc(Nc2cnccn2)s1	n	n	n	54.7	n	n
O=C(Nc1ccc(F)cc1)c1cc(S(=O)(=O)N2CCC3(CC2)OCCO3)ccc1F	n	n	n	n	x	x
COc1ccccc1CN1CCN(Cc2ccco2)CC1	n	n	n	77	n	n
CCN(CC)CCNS(=O)(=O)c1ccc2[nH]cc(C(=O)O)c(=O)c2c1	n	n	n	52.0	n	n
COc1cc(C(=O)NCCC(=O)NC2CCCCCCC2)cc(OC)c1OC	n	n	n	78	n	n
COC(CNc1cc(-c2ccccn2)nc(-c2ccccn2)n1)OC	n	n	n	114	116	100
Nc1cccc(-c2nc(NCCCN3CCCC3=O)c3ncn(CCN4CCCC4=O)c3n2)c1	n	n	n	n	x	x
CCN1CCN(CCOc2ccc3ccccc3c2)CC1	n	n	n	n	x	x
Cc1ccc(COc2ccc(/C=N/N=C3\NC(=O)C(CC(=O)O)S3)cc2)cc1 (stereo not given)	n	n	n	53	35	n	AlphaScreen DR=n
Cc1cc(C)c(OCCOCCN2CCN(C)CC2)c(Cl)c1	n	n	n	67	n	n
Cc1cc(C)c(OCCOCCNCCN)c(C)c1	n	n	n	70	n	n
CCOc1cc(CN2CCN(Cc3ccc(SC)cc3)CC2)ccc1OC	n	n	n	54	n	n
O=C(O)c1cc(C(=O)O)cc(-c2ccc(/C=N\n3cnnc3)o2)c1	n	n	n	63	38	n	AlphaScreen DR=n
COc1ccc(/C=C2\SC(=Nc3ccccc3F)NC2=O)c(OC)c1	n	n	n	n	x	x
O=C1c2cccnc2C(=O)N1c1ccccc1F	n	n	n	56.8	n	30.9
CC1CN(C2CCN(S(=O)(=O)c3ccc(F)cc3)CC2)CC(C)O1 (stereo not given)	n	n	n	56.6	n	n
O=C(CNCCCO)Nc1ccccc1N1CCCCC1	n	n	n	56.7	n	n
CC(=O)Nc1ccc(NC(=O)CSc2nnc(-c3ccncc3)n2C)cc1	n	n	n	n	x	x
CC(C)(C)NC(=O)C(=O)NNC(=O)c1ccc([N+](=O)[O-])cc1[N+](=O)[O-]	n	n	n	65.9	n	n
COCCNC(=O)c1ccc(CNS(=O)(=O)c2ccc(C)cc2)cc1	n	n	n	n	x	x
COc1ccccc1C1(CNC(=O)c2snnc2C)CCOCC1	n	n	n	n	x	x
COC(=O)Oc1ccc(/C=N/NC(=O)CSCc2ccc([N+](=O)[O-])cc2)cc1OC	n	n	n	n	x	x
SMILES	TEAD-YAP inh	GPR151 ag	FBW7 activator	MITF inh	MITF inh conf	AlphaScreen intf2	others
O=C1CCCCC1CNc1cccc(C(F)(F)F)c1 (stereo not given)	n	n	n	74	n	n
NC1=NC(=O)/C(=C\c2ccc(-c3cccc(Cl)c3)o2)S1	n	n	n	n	x	x
Cc1ccc(S/C(=C(\C(=O)N2CCCC2)[N+](=O)[O-])C(Cl)Cl)cc1	n	n	n	n	x	x
CCOC(=O)c1c(C)c(C(=O)NCCc2ccccc2OC)c(C)n1C	n	n	n	55	n	n
COc1ccc(OC)c2c1sc(=NC(=O)c1cccc(F)c1)n2C	n	n	n	n	x	x
O=C(C1CCCN(Cc2cccc([N+](=O)[O-])c2)C1)N1CCCCCC1 (stereo not given)	n	n	n	69	n	n
CCOc1cc(CN2CCN(Cc3ccccc3F)CC2)ccc1OC	n	n	n	65	n	n
O=C1c2cccnc2C(=O)N1c1ccccc1	n	n	n	70.1	n	n
COc1ccc(Oc2nc3ccccn3c(=O)c2/C=C(\C#N)C(=O)N2CCOCC2)cc1	n	n	n	n	x	x
Cn1nc(-c2ccc(OCC(N)=O)cc2)c2ccccc2c1=O	n	n	n	n	x	x
Nc1ccc(O)c(C(=O)O)c1	n	n	n	75!	82	n	AlphaScreen DR=n
COc1ccc(S(=O)(=O)N2CCCCC2C(=O)O)cc1 (stereo not given)	n	n	n	68.3	n	n
CCc1ccc(CN2CCN(Cc3cc(OC)c(O)c(OC)c3)CC2)cc1	n	n	n	65.8	50.7	n	AlphaScreen DR=n
O=C1NC(c2ccccc2)=C([N+](=O)[O-])C(c2cccc(F)c2)N1 (stereo not given)	n	n	n	76	n	n
CC(=O)Nc1ccc2oc(-c3ccccc3F)nc2c1	n	n	n	n	x	x
Cc1cc(=O)n(C)c(=O)n1CCCNC(C)c1ccccc1 (stereo not given)	n	n	n	84	n	n
CCCOc1ccc(C(=O)NC(=S)Nc2ccc(NC(C)=O)cc2)cc1	n	n	n	n	x	x
O=C(O)CSc1nnc2n(Cc3ccc(F)cc3)c3ccccc3n12	n	n	n	n	x	x
NS(=O)(=O)c1ccc(CCNC(=O)CNS(=O)(=O)c2cccs2)cc1	n	n	n	80	n	n
Cc1ccc2c(CC(=O)N3c4ccc(F)cc4CCC3C)cc(=O)oc2c1 (stereo not given)	n	n	n	n	x	x
CCS(=O)(=O)N1CCN(Cc2cccnc2)CC1	n	n	n	78.3	n	n
CC(NC(=O)c1cc(-c2ccccc2Cl)nc2ccccc12)c1ccccc1 (stereo not given)	n	n	n	n	x	x
COc1cccc(CN2CCN(Cc3ccccc3[N+](=O)[O-])CC2)c1OC	n	n	n	60.8	n	n
COc1ccc(CN2CCC(C(=O)NC(C)c3ccccc3)CC2)c(OC)c1 (stereo not given)	n	n	n	51	n	n
Cc1ccccc1/C=N/NC(=O)c1ccccc1C	n	n	n	n	x	x
SMILES	TEAD-YAP inh	GPR151 ag	FBW7 activator	MITF inh	MITF inh conf	AlphaScreen intf2	others
CCOC(=O)C1CCCN(CC(=O)c2ccc(F)cc2)C1 (stereo not given)	n	n	n	69	n	n
CC(=O)Nc1cccc(NC(=O)c2ccc([N+](=O)[O-])cc2Cl)c1	n	n	n	n	x	x
CCC1CCC2(CC1)SCC(=O)N2c1ccccc1 (stereo not given)	n	n	n	n	x	x
C1=CC2CC1CC2CN1CCN(CCCc2ccccc2)CC1 (stereo not given)	n	n	n	70	n	n
CN1CCN(Cc2ccc(-c3ccccc3)cc2)CC1	n	n	n	61	n	n
O=C(c1ccncc1)N1CCN(Cc2cccc(Oc3ccccc3)c2)CC1	n	n	n	n	x	x
O=C(N1CCN(Cc2nnnn2-c2ccccc2)CC1)C12CC3CC(CC(C3)C1)C2	n	n	n	n	x	x
CN1CCN(C2CCN(C(=O)c3ccc(F)cc3)CC2)CC1	n	n	n	57	n	n
COc1ccc(NC(=O)c2cc3cccc(OC)c3oc2=Nc2ccc(C(=O)O)cc2)c(OC)c1	n	n	n	n	x	x
O=c1[nH]cccc1-c1ccc(Nc2nccc(-c3ccc4nc(C5CC5)[nH]c(=O)c4c3)n2)cc1	n	n	n	64.4	62.0	n	AlphaScreen DR=n
COc1ccc(NC(=O)CN2CCN(S(=O)(=O)c3cccc([N+](=O)[O-])c3)CC2)cc1Cl	n	n	n	n	x	x

High-throughput results (PubChem BioAssay)
